Assay results from PubChem BioAssay (NCI).
The panel holds about 83,000 compounds, 20% with a hit somewhere; the sample as a whole holds those more often.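 48-hour exposure, single concentration, 96-well plates; percent growth endpoint where 0 means no net growth. Active: below 10.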 A number with no mark means an inactive call. The source made the active and inactive calls.

tested on: HCT-15 colon; assay: NCI-60 one-dose screen, 48 h (100 = growth as untreated, 0 = no growth, -100 = all killed); conditions: 10 µM unless noted
Description: Growth inhibition of the HCT-15 human tumor cell line is measured as a screen for anti-cancer activity. Cells are grown in 96 well plates and exposed to the test compound for 48 hours. Compounds are tested at a single concentration, which is 10^-5 M for most compounds. The reported endpoint is percent growth (GI% or GIPRCNT), where numbers from 0 - 100% represent growth inhibition, and numbers from -100% - 0 represent cell death. For example, a value of 40 represents 60% growth inhibition. A value of 0 means no net growth occurred over the course of the experiment. A value of -40 indicates 40% of cells at the beginning of the experiment died by the end of the experiment. A value of -100 means all cells are dead at the end of the experiment.
NCI-60 Human Tumor Cell Lines Screen was performed using the standard one-dose NCI protocol, which is described in more detail at https://dtp.cancer.gov/discovery_development/nci-60/default.htm.
Compounds with GIPRCNT values below 10 were considered active. Activity score was based on GIPRCNT using the following formula: […]
Score is 0 for GIPRCNT values of 100 or above, 50 for GIPRCNT values of 0, and 100 for GIPRCNT values of -100.

Row | Compound | growth
1 | CC(=O)Nc1ccc(Sc2ccc([N+](=O)[O-])o2)cc1 | 2.17% (active)
2 | CC1SC(c2cccc(Oc3ccccc3)c2)N(CCc2cccs2)C1=O (stereo not given) | -16.3% (active)
3 | COc1nc2c(cc1S(=O)(=O)c1ccccc1)CCc1c-2cnn1-c1cccc(Cl)c1 | 71%
4 | CCCOC(=O)c1ccc2c(c1)[N+](=O)C(C(=O)c1ccccc1)=C(C(F)(F)F)[N+]2=O | -65.7% (active)
5 | COc1ccc(/C=C(\C#N)c2cc3ccccc3n2C)cc1 | 23.9%
6 | c1ccc(-c2nc(N3CCOCC3)c3c4c(sc3n2)CCCCCC4)nc1 | 46.9%
7 | CCCCNNC(=O)c1ccc(Br)cc1 | 78.6%
8 | COc1ccc(-n2ncc3c2ccc2cc(S(=O)(=O)c4ccccc4)c(=O)n(C)c23)cc1 | 92%
9 | C(=C\c1ccccc1)/CN1CCN(C(c2ccccc2)c2ccccc2)CC1 | 80.9%
10 | COc1cc(-c2nc(SC(C)C)nc(Nc3ccccc3C)c2C#N)cc(OC)c1OC | 102%
11 | CCCCCCCCCCCCCCCC[N+]1(C)CCOCC1 | 40.4%
12 | COc1ccc(/C=N/NC(=O)c2cnn3c2NC(c2ccccc2)C3)cc1OC1CCCC1 (stereo not given) | 70%
13 | O=C1CC2c3cc(-c4cc5ccccc5o4)ccc3CCN2C(=O)N1c1ccccc1 (stereo not given) | 54.6%
14 | C[C@@H](Oc1cc(-c2cnn(C3CC4(CCCNC4)C3)c2)cnc1N)c1c(Cl)ccc(F)c1Cl (stereo not given in full) | 16.2%
15 | COc1c(Cl)ccc2c(-c3nc4cc(Cl)c(F)cc4s3)cc(=O)oc12 | 82%
16 | Nc1nc(-c2ccnc(Cl)c2)nn1-c1nc2ccccc2s1 | 101%
17 | COC(=O)c1c2c(c(C)[n+]([O-])c1C)C(=O)C(NCc1ccc(O)cc1)=CC2=O | -43.4% (active)
18 | CCOC(=O)n1cc(C2=C(c3cn(C)c4ccccc34)COC2=O)c2ccccc21 | 12.2%
19 | Nc1cc(Br)c(-c2nnc(CCC(=O)c3nc4ccccc4[nH]3)o2)c(Br)c1 | 104%
20 | Cc1nc2cc(Nc3nc(NCCN)nc(Nc4ccc(F)cc4)n3)ccc2n1Cc1ccccc1 | 100%

Row | Compound | growth
21 | COc1ccc(-c2c3c(N)c4c(nc3nc3c2c(C)nn3-c2ccccc2)CCCC4)cc1 | 68.2%
22 | CCOC(=O)c1c(Cl)c2c(n1Cc1ccc(OC)cc1)-c1oncc1CCC2 | 83.7%
23 | CCCCC(CCCC)(S(=O)(=O)CC)S(=O)(=O)CC | 97.7%
24 | COc1ccc(/C=N/OCC(O)CNCc2ccccc2)cc1OC1CCCC1 (stereo not given) | 102%
25 | CC1CCCCN1S(=O)(=O)c1ccc(CN=C=S)cc1 (stereo not given) | 19.2%
26 | N#CCCN1CCN(CCC#N)C1=S | 106%
27 | COc1ccc(S(=O)(=O)ON=C2C=C(C)C(=O)C(C)=C2)cc1 | 85.9%
28 | Cc1nn(-c2ccccc2)c2nc3nc4c(c(N)c3c(-c3ccc(Cl)cc3)c12)CCCC4 | 93.3%
29 | COc1cccc(C2CC(=O)Nc3cc4c(cc32)OCO4)c1OC (stereo not given) | 89.4%
30 | C[C@@H](Oc1cc(-c2cnn(C3CC4(CNC4)C3)c2)cnc1N)c1c(Cl)ccc(F)c1Cl | 35.4%
31 | CCCCC(=O)N/N=C/c1cc(I)cc(I)c1O | 15.6%
32 | NC(=O)c1cc(I)ccc1NC(=O)COc1ccccc1 | 20.1%
33 | COc1cc(/C=C/C(=O)C2=C(/C=C/c3ccc(O)c(OC)c3)NC(=O)NC2c2ccc(O)c(OC)c2)ccc1O (stereo not given) | 97.4%
34 | COc1cc(/C=N/NC(=O)c2cnn3c2NC(c2ccccc2)C3)cc(OC)c1OC (stereo not given) | 37.7%
35 | COC(=O)/C=C1/CCC2C3CCC4=CC(=O)C(Br)CC4(C)C3C(=O)CC12C (stereo not given) | 66.6%
36 | COc1cccc2c(=O)c3c(sc12)c(NCCN(C)C)nc1ccccc13 | 16.5%
37 | O=C(COc1ccc(/C=C2\CSc3ccccc3C2=O)cc1)c1ccc(Cl)cc1 | 108%
38 | COc1c(O)c2c3c(c1OC)-c1ccccc1CC3N(S(=O)(=O)c1ccc(C)cc1)CC2 (stereo not given) | 37.3%
39 | COc1cccc(C2CC(=O)Nc3cc4c(cc32)CCC4)c1OC (stereo not given) | 36.4%
40 | CCC(=O)Nc1nnc(Cc2ccc(OC)c(OC)c2)s1 | 31.7%
